# Screening data as filed in PubChem.
# The list is not random: actives were taken first. Their share in the collection is about 11%.
# HPGD block – inhibitors of human 15-hydroxyprostaglandin dehydrogenase (HPGD). purified HPGD, NADH fluorescence kinetic, PGE2 substrate. P15428. Potency, µM, for inactives: at the highest dose activity change, negative = inhibition, most hits filed as inhibitors. hit rate 4.3% among 150,000; also: potency is read from the fitted curve at half-maximal effect
#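 NADH formation kinetics: reaction with 30 uM PGE2 and 1 mM NAD+ (final), 20 nM enzyme, Tris-HCl pH 8 with Tween 20, after 15 min compound preincubation at room temperature. Fluorescence change, last versus first of five reads.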
# PNC assembly inh – blocks assembly of the perinucleolar compartment | activity change (PNC), negative = inhibition, % at 10 µM | hit rate 3.1% among 140,000 | PC3M PTB-GFP, PNC prevalence imaging, 16 h; active compounds read low;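 active = readout at or below -70, meaning at least 70% loss of cells showing the perinucleolar compartment, a nuclear body marking cancer cells; inconclusive = readout between -30 and a set limit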;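 also: plate controls were DMSO wells for no effect and camptothecin positive control wells for full effect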
#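 Read-out is percentage of cells bearing a perinucleolar compartment, from automated 20x imaging of fixed, Hoechst-stained PC3M PTB-GFP cells. Cells were seeded 4 h, then exposed 16 h to compound (23 nl of library stock) in duplicate plates.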
# ALDH1A1 block – blocks purified human ALDH1A1 activity; P00352; Purified ALDH1A1, NADH fluorescence, propionaldehyde substrate; Potency, µM (series often up to 75.3 µM), inactives show top-dose activity, negative = inhibition, most hits filed as inhibitors; hit rate 7.3% among 220,000;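 also: potency is read from the fitted curve at half-maximal effect; plate controls were no enzyme wells and a reference inhibitor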
# Target sequence (P00352 whole entry, looked up): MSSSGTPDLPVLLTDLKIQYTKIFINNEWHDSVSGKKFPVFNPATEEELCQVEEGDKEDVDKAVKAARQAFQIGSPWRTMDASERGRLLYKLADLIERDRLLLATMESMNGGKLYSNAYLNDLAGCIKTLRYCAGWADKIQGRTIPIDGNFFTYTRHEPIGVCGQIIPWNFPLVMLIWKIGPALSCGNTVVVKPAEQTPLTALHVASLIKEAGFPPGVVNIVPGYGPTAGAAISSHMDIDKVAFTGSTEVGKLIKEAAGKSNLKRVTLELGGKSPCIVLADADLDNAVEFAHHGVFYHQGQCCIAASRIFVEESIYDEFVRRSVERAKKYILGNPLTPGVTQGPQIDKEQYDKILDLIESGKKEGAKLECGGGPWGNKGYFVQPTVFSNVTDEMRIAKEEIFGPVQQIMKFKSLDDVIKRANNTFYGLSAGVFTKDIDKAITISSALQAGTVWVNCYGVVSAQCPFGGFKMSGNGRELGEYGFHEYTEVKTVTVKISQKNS
# IMPase cell inh – cell-permeable inhibitors of inositol monophosphatase (IMPase) | P97697 | CHO-M1 cells, IP1 accumulation, HTRF TR-FRET ratio | inhibition (IP1 accumulation), % at 46.1 µM | 120,000 tested, under 10 active | AID 901; active = well fitted curve in the direction sought with a large enough effect in the signal ratio, not every such curve was filed as active; inconclusive = small, poorly fitted or top-dose-only effect, or a change in a side signal; inactive = no such curve, though single readings can be large or run the other way; the % refers to the signal ratio;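 also: cells stimulated with carbachol in lithium chloride buffer; plate controls were DMSO basal wells for no effect and reference inhibitor wells for full effect; higher means more IMPase inhibition seen as more IP1 and lower FRET ratio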
# Target sequence (P97697 whole entry, looked up): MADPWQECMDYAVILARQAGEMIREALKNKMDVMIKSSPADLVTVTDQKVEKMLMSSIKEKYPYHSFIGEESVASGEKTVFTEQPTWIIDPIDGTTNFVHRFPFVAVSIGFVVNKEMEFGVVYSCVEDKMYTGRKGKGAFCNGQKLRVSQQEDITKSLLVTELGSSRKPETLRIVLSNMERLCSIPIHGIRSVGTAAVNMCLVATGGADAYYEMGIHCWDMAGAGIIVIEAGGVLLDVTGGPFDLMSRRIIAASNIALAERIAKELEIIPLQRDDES
#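 CHO-M1, 2000 cells/well, cultured 16–30 h; cpd up to 46 uM; carbachol (50 uM solution, stimulation buffer w/ 50 mM LiCl, pH 7.4), 30 min 37C; IP-One TR-FRET, 10 min RT; Ex 320/Em 665, 620; Hill-fit AC50.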
# IMPase Li inh – cell-permeable IMPase inhibitors with lithium potentiation; hit rate 0.35% among 210,000; AID 1457; CHO-M1 cells, IP1 TR-FRET (IP-One), carbachol + lithium; Potency, µM (titrated, usually from 59.4 µM), without a hit: at the highest dose activity, negative = IMPase inhibition, most hits filed as inhibitors; active = well fitted inhibition curve with a large enough effect; inconclusive = small, poorly fitted or top-dose-only effect; inactive = no such curve, though single readings can be large or run the other way;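 also: IP1 builds up when IMPase is blocked and the TR-FRET signal falls; potency is read from the fitted curve at half-maximal effect; plate controls were basal vehicle for no effect and high inhibitor control for full effect; nearly all actives have a fitted effect of over 50% in size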
#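 CHO cells stably expressing M1 receptor (2000/well) were cultured 16–30 h, then exposed to compounds with a small lithium addition for 30 min at 37C. IP1 was measured by TR-FRET competition; AC50 from Hill fits.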
# Starred values were filed as active, the others as inactive; ? = inconclusive; . = no result shown; [ ] = remark or other dose. Unless noted, calls follow the shape of the dose curve; as a rule, active = well fitted inhibition curve with a large enough effect (not every such curve was filed as active); inconclusive = small, poorly fitted or top-dose-only effect, or another doubt; inactive = no such curve, though single readings can be large or run the other way. Unless noted, % is scaled to controls: 0 for no effect and ±100 for the full control effect.
SMILES,HPGD block,PNC assembly inh,ALDH1A1 block,IMPase cell inh,IMPase Li inh
Clc1ccc(SCc2nc3ccccc3[nH]2)cc1,-24.8%,10.8,-7.1%,3.0,21.5%[38.3 µM]
CCCCCSc1ncnc2c1sc1nc(N3CCOCC3)c3c(c12)CCCC3,.,.,.,2.1,.
CCCCCOC(=O)c1[nH]c2c(c1C)C(=O)CC(c1ccco1)C2 (configuration not stated),-7.6%,-29.0,28.2µM*,.,5.9%
CCOCCCNc1nc(C)nc2c1nnn2Cc1c(F)cccc1Cl,.,.,8.91µM*,.,-2.4%
O=c1c2c3c(sc2ncn1/N=C/c1ccc([N+](=O)[O-])o1)CCCC3,-15.6%,29.7,0.199µM*,20.0,12.9%[38.3 µM]
COc1ccccc1NC(=O)Nc1ccc(CC#N)cc1,.,.,-3.5%,.,.
Cc1ccc(S(=O)(=O)Nc2ccc3c(c2)CCC3)cc1,-17.9%,-12.3,11.2µM*,3.1,23.5%
CN(C)c1ncc2nc(-c3cc(F)cc(F)c3)c(=O)n(C[C@H]3CCCO3)c2n1,.,.,0.0%,.,3.0%
O=C(O)c1ccc(N2C(=O)c3cccc(Oc4ccc(Cl)cc4)c3C2=O)cc1,1.41µM*,-3.3,0.8%,.,-7.6%
CCn1ncc(Br)c1C(=O)Nc1ccc(C(=O)OC(C)C)cc1,-12.7%,?,?,6.9,21.4%[38.3 µM]
CC(C)c1ccc(OCC(=O)Nc2c(C(=O)c3ccc(F)cc3)oc3ccccc23)cc1,.,.,.,7.0,.
O=C(NCCCN=C1NS(=O)(=O)c2ccccc21)c1ccc(S(=O)(=O)N2CCCCC2)cc1,-18.7%,?,14.1µM*,2.4,48.6%[38.3 µM]
N[C@H](C(=O)O)[C@H](O)C(=O)O,-14.2%,.,8.7%,5.2,-2.0%
COC(=O)c1ccccc1NC(=O)CSc1nc(N)cc(N)n1,-15.8%,15.0,25.1µM*,0.9,-2.9%[38.3 µM]
O=C1CC(NNc2ccccc2)C(=O)N1c1ccc(N2CCCCC2)cc1 (configuration not stated),.,.,?,.,-3.8%
COc1ccc(CC(=O)OCC(=O)NCCc2ccccc2)cc1OC,-8.9%,-10.8,1.7%,-1.0,-0.8%
CC1=NN(C(=O)c2ccc(Cn3nc(C)cc3C)o2)C(O)(C(F)(F)F)C1 (configuration not stated),-11.6%,13.2,6.9%,-7.7,19.5%[38.3 µM]
COC(=O)[C@@]1(Cc2ccc(F)cc2)[C@H]2c3cc(C(=O)N4CCCC4)n(Cc4ccc(C)o4)c3C[C@H]2CN1C(=O)c1ccccc1,22.4µM*,.,-2.0%,.,7.7%
Cc1ccc2sc(N(CCCN(C)C)C(=O)CN3C(=O)c4ccccc4C3=O)nc2c1C,.,.,-9.9%,.,2.6%
Cc1cc(C)cc(NC(=O)CCC(=O)Nc2cc(C)on2)c1,-16.5%,-100.0*,-2.6%,8.7,6.8%
CC(=O)Nc1ccc(S(=O)(=O)N(CCCN2CCOCC2)Cc2cccs2)cc1,.,.,?,.,-9.5%
O=C(CSc1nnnn1-c1cccc2c1CCCC2)N1CCOCC1,?,-19.4,7.94µM*,7.5,-6.2%[38.3 µM]
CCOC(=O)C1(CC2CCCCO2)CCN(Cc2cc3ccccc3[nH]2)CC1 (configuration not stated),.,.,1.26µM*,.,14.4%
COc1ccc(/C=N/NC(=O)c2cccc([N+](=O)[O-])c2)cc1OS(=O)(=O)c1ccc(C)cc1,-21.9%,7.1,12.6µM*,10.6,7.3%[38.3 µM]
O=S(=O)(NCCSc1nnnn1-c1ccccc1)c1cccs1,-10.0%,-10.5,12.6µM*,-0.6,5.3%
SMILES,HPGD block,PNC assembly inh,ALDH1A1 block,IMPase cell inh,IMPase Li inh
COc1ccc(C2=NOC(CN3C(=O)c4ccccc4S3(=O)=O)C2)cc1 (configuration not stated),25.1µM*,-23.1,?,-2.5,4.2%[38.3 µM]
CCOC(c1cc(OC)cc([N+](=O)[O-])c1OC)C(C)C(OC)[C@@H](C)/C=C/CC(=O)OC (some centres not stated),.,.,-0.5%[13.5 µM],.,.
C=Cc1ccc(C=C)cc1,-4.2%,.,14.1µM*,.,5.8%
O=C(COC(=O)c1ccc(Cl)nc1)NCCC1=CCCCC1,.,.,?,.,1.3%
Cc1ccc(NCc2nnc(SCC(=O)N3CCc4ccccc43)n2C)cc1,0.3%,-12.1,8.91µM*,11.5,4.9%[38.3 µM]
CCc1ccc2[nH]c(=O)c(CN(Cc3ccccc3OC)Cc3nnnn3Cc3ccco3)cc2c1,-14.9%,5.9,25.1µM*,5.6,36.8%[38.3 µM]
CC(=O)N1N=C(c2cccs2)CC1c1ccco1 (configuration not stated),.,.,-2.3%,.,6.4%
Cn1cc(C(=O)CCl)c2ccccc21,.,.,0.0631µM*,.,0.1%
O=C(NC(=S)Nc1ccc(CN2CCOCC2)cc1)c1ccc([N+](=O)[O-])cc1,-16.5%,?,?,3.0,2.8%
CC(C)(C)C1CCc2c(sc(NC(=O)CSc3ncn[nH]3)c2C#N)C1 (configuration not stated),14.1µM*,12.6,8.91µM*,?,-0.9%
NC(=O)c1cc(-c2ccccc2)nc(Oc2ccccc2)n1,-19.9%,-116.6*,-11.4%,-0.6,1.8%[38.3 µM]
O=C(CCN1CCOCC1)c1ccc(Cl)cc1,.,.,0.0891µM*,.,2.9%
O=C(NCc1ccccc1)[C@@H]1C[C@H]1[C@@H](NP(=O)(c1ccccc1)c1ccccc1)c1ccccc1,-0.8%,21.7,-8.7%,.,7.7%
COc1ccc(CCN2C(=O)c3oc4ccc(F)cc4c(=O)c3C2c2ccc(C(C)(C)C)cc2)cc1 (configuration not stated),.,.,.,0.1,.
O=C(CSc1nnc2ccccn12)N1CCc2ccccc2C1,?,?,?,-6.7,-16.1%[38.3 µM]
Cc1ccc(NC(=O)NC2=N/C(=C(/C#N)C(=O)N3CCCC3)c3ccccc32)cc1,-21.1%,42.8,0.631µM*,1.5,4.4%[38.3 µM]
CCc1nnc(NC(=O)CSc2nnc3ncccn23)s1,-26.9%,-81.8*,?,-10.2[1.84 µM],30.3%[38.3 µM]
COc1cccc(NC(=O)CN2C(=O)c3cccc4cccc2c34)c1,.,.,.,-5.4,.
COC(=O)C1=C(C)NC(C)=C([N+](=O)[O-])[C@@H]1c1ccccc1C(F)(F)F,-6.7%,.,-7.0%,-1.9,-6.3%
COC(=O)c1cc(NC(=O)C2CC(=O)NC(=NCc3ccc(OC)cc3)S2)cc(C(=O)OC)c1 (configuration not stated),.,.,4.8%,.,4.5%
COc1cc(C2C3CN(C)CC=C3C(C#N)=C(N)C2(C#N)C#N)ccc1OC(C)C (configuration not stated),-15.3%,?,?,0.8,-3.5%[38.3 µM]
CCn1c(=O)cc(OCC(=O)NCc2ccc(C)o2)c2ccccc21,?,-27.4,22.4µM*,-4.0,7.8%[38.3 µM]
COc1ccc(N2CCN(C(=O)CCc3c[nH]c4ccccc34)CC2)cc1,.,.,16.9%,.,2.9%
O=C(O)C1Cc2ccccc2CN1C(=O)c1ccccc1 (configuration not stated),-4.8%,-96.9*,13.9%,-4.4[1.84 µM],8.7%[38.3 µM]
CC(/C=C/c1ccc2c(c1)OCO2)=N/NC(=O)c1ccc(C)nc1,-19.6%,68.0,-7.9%,8.7,14.4%
